# Measurements from ChEMBL document CHEMBL3988442, “University of Dundee, Small-Polar-MMV Screening Library” (2021).
# Target: T1, Aspartate--tRNA(Asp/Asn) ligase (Mycobacterium tuberculosis (strain ATCC 25618 / H37Rv)) (UniProt P9WFW3); note: in the data most compounds retested in dose-response had high values
# T1 sequence (whole entry): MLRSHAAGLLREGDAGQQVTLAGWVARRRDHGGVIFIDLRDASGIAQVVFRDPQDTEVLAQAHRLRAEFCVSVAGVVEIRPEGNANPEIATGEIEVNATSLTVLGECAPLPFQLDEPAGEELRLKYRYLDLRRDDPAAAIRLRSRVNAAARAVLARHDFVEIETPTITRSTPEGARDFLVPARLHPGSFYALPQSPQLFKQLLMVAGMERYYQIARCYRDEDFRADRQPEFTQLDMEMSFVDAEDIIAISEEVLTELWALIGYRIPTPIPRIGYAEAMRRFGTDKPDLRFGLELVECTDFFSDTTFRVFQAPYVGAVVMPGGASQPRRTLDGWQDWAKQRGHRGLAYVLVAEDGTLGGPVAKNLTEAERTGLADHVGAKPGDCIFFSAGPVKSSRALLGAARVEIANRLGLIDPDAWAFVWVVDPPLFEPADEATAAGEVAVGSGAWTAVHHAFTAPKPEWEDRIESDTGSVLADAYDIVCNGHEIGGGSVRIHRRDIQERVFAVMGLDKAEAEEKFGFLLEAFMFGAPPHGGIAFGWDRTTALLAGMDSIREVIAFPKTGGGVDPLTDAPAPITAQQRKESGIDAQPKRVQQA
# Assay: Assay for Asp RNA synthetase-1 from Mycobacterium tuberculosis
# Format: functional
# Set-up: scale not given: direction of the effect not stated beside the values
# Conditions: 30 µM
row,Compound,Percent Effect [%]
1,O=C(CN1CCCC1Cn1cncn1)Nc1cccnc1 (stereo not given),1.28
2,CCOc1ccc(CNCCCn2ccnc2)cc1Br,-5.78
3,O=C(NCC(O)c1ccc(F)c(F)c1)c1cccnc1O (stereo not given),2.78
4,CS(=O)(=O)c1snnc1C1CCN(Cc2ccncc2)CC1,-6.42
5,CCOC1COC2(CCN(Cc3cccc(F)c3)CC2)C1 (stereo not given),-3.19
6,CCn1cc(CN2CCc3nc(N4CCOCC4)nc(O)c3CC2)cn1,-1.83
7,Cc1cc2n(n1)CC(CNCc1ccc(-n3cccn3)nc1)CN2 (stereo not given),-2.59
8,Cc1cc(NC(=O)C(C)N2CCCN(c3nccs3)CC2)on1 (stereo not given),-2.75
9,Cc1nonc1CC(=O)N1C[C@@H]2CC[C@H](C1)N(Cc1ccccc1)C2=O,1.39
10,CCN(c1ccc(C(=O)N2CCCC2)cc1)S(=O)(=O)CC,5.6
11,COC(=O)c1ccoc1COC(=O)CCc1ccc(OC)c(OC)c1,-3.44
12,COc1cccc(CN2CCCC3(CCN(C(=O)c4ccco4)C3)C2)c1 (stereo not given),0.0455
13,CCOCCN1CCN(Cc2nnc(C3CC3)o2)CC1CC (stereo not given),1.06
14,Cc1nc(C)n(CC2CN(Cc3cccc(C(N)=O)c3)CCO2)n1 (stereo not given),4.41
15,Cc1cnn(CC2CCN(CC(O)COc3ccc(F)cc3)CC2)c1 (stereo not given),1.99
16,CCn1c(C2CCCN(Cc3nccn3CCOC)C2)nn(C)c1=O (stereo not given),4.25
17,N#Cc1ccc(CN2CCN(C(=O)c3cc(C4CC4)[nH]n3)CC2)cc1,-2.71
18,CNS(=O)(=O)Cc1ccc(CNC(=O)Nc2cccnc2)cc1,-0.514
19,CCNC(=O)c1ccc2c(c1)nc1n2CCN(Cc2ccco2)C1,3.83
20,Cc1cc(C)n(CC2CN(Cc3nnsc3Cl)CCO2)n1 (stereo not given),-1.81

row,Compound,Percent Effect [%]
1,COCCOCC(=O)Nc1ccc(Br)cc1F,-5.06
2,CC1c2ncc(Cn3cncn3)n2CCN1C(=O)C1CCOCC1 (stereo not given),3.23
3,c1csc(CN2CCOCC3(CCN(C4CCOCC4)C3)C2)n1 (stereo not given),9.2
4,CCc1ccc(C(=O)Nc2ccc(CC3CC(=O)NC3=O)cc2)cc1 (stereo not given),7.7
5,Cc1nocc1C(=O)N1CCc2c(CN(C)C(C)C)n[nH]c2C1,0.866
6,O=C(NCc1cc[nH]n1)NCC(c1ccco1)N1CCCC1 (stereo not given),0.607
7,Cc1c(CN2CCCC(c3[nH]ncc3S(C)(=O)=O)C2)cnn1C (stereo not given),-0.927
8,c1cnc2c(C3CCN(Cc4ccsc4)CC3)n[nH]c2n1,-1.29
9,CCOC1CCCN(C(=O)c2cnc3c(cnn3C3CCCC3)c2)C1 (stereo not given),2.51
10,Cc1cc(CNC(=O)NC(C)c2ccc(N3CCOCC3)cc2)no1 (stereo not given),5.56
11,Cc1cc(C)n(CC2CCCN2C(=O)c2ccc(C(N)=O)cn2)n1 (stereo not given),-3.07
12,Clc1snnc1CN1CCCC(Cn2cncn2)C1 (stereo not given),-2.43
13,COCCN(Cc1nc2c(cnn2C)c(=O)[nH]1)Cc1ccco1,0.88
14,c1ccc(-c2nc(CN3CCc4c(ncn4C4CC4)C3)cs2)cc1,4.49
15,CN(C)S(=O)(=O)N1CCC2(COCc3cnc(-c4ccccc4)nc32)C1 (stereo not given),-4.48
16,CS(=O)(=O)NCc1nnc2n1CCN(CC1CC1)C2,2.77
17,CC(C)n1cc(C(=O)N2Cc3ccccc3OC3(CCOCC3)C2)cn1,-1.29
18,Cc1noc(NC(=O)c2ccc(OC(F)(F)F)cc2)n1,3.01
19,O=C(c1cn(-c2cc(N3CCOCC3)ncn2)cn1)N1CCSCC1,-0.834
20,Cc1nn(C)c(C)c1C1CCCN1Cc1noc(C2CC2)n1 (stereo not given),6.1

# Target: Shiga toxin 2 (Escherichia coli O157:H7) (UniProt P09385+P09386)
# Assay: E. coli 0.157:H7 Shiga Toxin SOP - stx2 screening assay
# Format: functional
# Set-up: scale not given: direction of the effect not stated beside the values
# Conditions: 30 µM
row,Compound,Percent Effect [%]
1,O=C(CN1CCCC1Cn1cncn1)Nc1cccnc1 (stereo not given),9.88
2,CCOc1ccc(CNCCCn2ccnc2)cc1Br,-77.4
3,O=C(NCC(O)c1ccc(F)c(F)c1)c1cccnc1O (stereo not given),-4.45
4,CS(=O)(=O)c1snnc1C1CCN(Cc2ccncc2)CC1,0.0805
5,CCOC1COC2(CCN(Cc3cccc(F)c3)CC2)C1 (stereo not given),-3.58
6,CCn1cc(CN2CCc3nc(N4CCOCC4)nc(O)c3CC2)cn1,-19.4
7,Cc1cc2n(n1)CC(CNCc1ccc(-n3cccn3)nc1)CN2 (stereo not given),3.5
8,Cc1cc(NC(=O)C(C)N2CCCN(c3nccs3)CC2)on1 (stereo not given),4.75
9,Cc1nonc1CC(=O)N1C[C@@H]2CC[C@H](C1)N(Cc1ccccc1)C2=O,2.88
10,CCN(c1ccc(C(=O)N2CCCC2)cc1)S(=O)(=O)CC,-13.5
11,COC(=O)c1ccoc1COC(=O)CCc1ccc(OC)c(OC)c1,0.432
12,COc1cccc(CN2CCCC3(CCN(C(=O)c4ccco4)C3)C2)c1 (stereo not given),-1.7
13,CCOCCN1CCN(Cc2nnc(C3CC3)o2)CC1CC (stereo not given),-12.2
14,Cc1nc(C)n(CC2CN(Cc3cccc(C(N)=O)c3)CCO2)n1 (stereo not given),-4.3
15,Cc1cnn(CC2CCN(CC(O)COc3ccc(F)cc3)CC2)c1 (stereo not given),-53
16,CCn1c(C2CCCN(Cc3nccn3CCOC)C2)nn(C)c1=O (stereo not given),5.34
17,N#Cc1ccc(CN2CCN(C(=O)c3cc(C4CC4)[nH]n3)CC2)cc1,-17.1
18,CNS(=O)(=O)Cc1ccc(CNC(=O)Nc2cccnc2)cc1,-38.8
19,CCNC(=O)c1ccc2c(c1)nc1n2CCN(Cc2ccco2)C1,-56
20,Cc1cc(C)n(CC2CN(Cc3nnsc3Cl)CCO2)n1 (stereo not given),31.3

row,Compound,Percent Effect [%]
1,COCCOCC(=O)Nc1ccc(Br)cc1F,-5.97
2,CC1c2ncc(Cn3cncn3)n2CCN1C(=O)C1CCOCC1 (stereo not given),-10.6
3,c1csc(CN2CCOCC3(CCN(C4CCOCC4)C3)C2)n1 (stereo not given),-7.95
4,CCc1ccc(C(=O)Nc2ccc(CC3CC(=O)NC3=O)cc2)cc1 (stereo not given),-36.3
5,Cc1nocc1C(=O)N1CCc2c(CN(C)C(C)C)n[nH]c2C1,3.98
6,O=C(NCc1cc[nH]n1)NCC(c1ccco1)N1CCCC1 (stereo not given),4.49
7,Cc1c(CN2CCCC(c3[nH]ncc3S(C)(=O)=O)C2)cnn1C (stereo not given),-23.4
8,c1cnc2c(C3CCN(Cc4ccsc4)CC3)n[nH]c2n1,-14.5
9,CCOC1CCCN(C(=O)c2cnc3c(cnn3C3CCCC3)c2)C1 (stereo not given),15.6
10,Cc1cc(CNC(=O)NC(C)c2ccc(N3CCOCC3)cc2)no1 (stereo not given),-23.6
11,Cc1cc(C)n(CC2CCCN2C(=O)c2ccc(C(N)=O)cn2)n1 (stereo not given),-49.3
12,Clc1snnc1CN1CCCC(Cn2cncn2)C1 (stereo not given),-33
13,COCCN(Cc1nc2c(cnn2C)c(=O)[nH]1)Cc1ccco1,22.5
14,c1ccc(-c2nc(CN3CCc4c(ncn4C4CC4)C3)cs2)cc1,-40.4
15,CN(C)S(=O)(=O)N1CCC2(COCc3cnc(-c4ccccc4)nc32)C1 (stereo not given),-12.6
16,CS(=O)(=O)NCc1nnc2n1CCN(CC1CC1)C2,4.81
17,CC(C)n1cc(C(=O)N2Cc3ccccc3OC3(CCOCC3)C2)cn1,-21.7
18,Cc1noc(NC(=O)c2ccc(OC(F)(F)F)cc2)n1,62.3
19,O=C(c1cn(-c2cc(N3CCOCC3)ncn2)cn1)N1CCSCC1,-38.5
20,Cc1nn(C)c(C)c1C1CCCN1Cc1noc(C2CC2)n1 (stereo not given),16.3
